Reference: PubChem BioAssay (Tox21)
Inconclusive results are not listed. Active and inactive are the calls of the source. Unless noted, calls follow the shape of the dose curve; as a rule, active = well fitted curve in the direction sought with a large enough effect in the repeat runs; inconclusive = weak or mixed curves; inactive = no such curve, though single readings can be large; an effect the other way counts as inactive or inconclusive.

Key:
[1] = qHTS assay to identify small molecule agonists of the estrogen receptor alpha (ER-alpha) signaling pathway in the presence of an antagonist - cell viability counter screen (AID 1259386);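 also: series mostly up to about 92 µM; cells exposed to compounds for 22 h at 37 °C before the viability read; nearly all actives have a fitted effect of over 30% in size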
Summary of the method: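 Viability counter screen using VM7Luc4E2 (full-length ER-alpha, four ERE-luciferase). The cells were treated with compounds alongside ICI-182,780 10.0nM for 22hr, and live-cell protease fluorescence was quantified with CellTiter-Fluor.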

[2] = biological target: Progesterone receptor (Homo sapiens) (UniProt P06401); assay: qHTS assay to identify small molecule agonists of the progesterone receptor (PR) signaling pathway (AID 1346784; calls by dose curve; also: nearly all actives have a fitted effect of over 30% in size)
Summary of the method: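 Cells (PR-UAS-bla HEK 293T, GripTite) were plated in assay medium containing 2% charcoal-stripped FBS and incubated 6 hr. Test compounds in DMSO were added for 16 hr at 37C. FRET substrate was then loaded for 2 hr at room temperature before fluorescence reading.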

[3] = biological target: Progesterone receptor (Homo sapiens) (UniProt P06401); assay: qHTS assay to identify small molecule antagonists of the progesterone receptor (PR) signaling pathway (AID 1346795; active = well fitted inhibition curve with a large enough effect in the signal ratio in the repeat runs, not every such curve was filed as active; the % refers to the signal ratio; also: potency is read from the fitted curve at half-maximal effect)
Summary of the method: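 Antagonist mode: compounds tested against 1 nM (final) promegestone stimulation in HEK293T cells expressing PR-UAS-bla reporter, 16 hr at 37C, 5% CO2; beta-lactamase activity detected via B/G FRET substrate after 2 hr at room temperature.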

[4] = qHTS assay to identify small molecule agonists of the progesterone receptor (PR) signaling pathway - cell viability counter screen (AID 1346799; calls by dose curve; also: nearly all actives have a fitted effect of over 45% in size)
Summary of the method: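 Cells (PR-UAS-bla HEK293T) are plated at 3,000/well in 2% charcoal-stripped FBS medium, rested 6 hr, dosed and incubated 16 hr at 37C. CellTiter-Glo is then added and luminescence measured after 30 min at room temperature.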

[5] = qHTS assay to identify small molecule antagonists of the TGF-beta/Smad signaling pathway - cell viability counter screen (AID 1346824); also: nearly all actives have a fitted effect of over 50% in size
Summary of the method: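 SBE-bla HEK 293T cells were plated overnight at 37 C, then given compounds in DMSO plus TGF-beta1 (added as 0.25 ng/mL solution) for 5 hr. After the bla read, CellTiter-Glo was added to the same wells and luminescence read after 30 min at room temperature.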

[6] = qHTS assay to identify small molecule agonists of the TGF-beta/Smad signaling pathway - cell viability counter screen (AID 1346829); also: top concentration of the series differs between compounds; nearly all actives have a fitted effect of over 45% in size
Summary of the method: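 Here the cytotoxicity of library compounds is measured in SBE-bla HEK 293T cells treated for 5 hr, using CellTiter-Glo added to wells already read for the beta-lactamase reporter.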

[7] = qHTS assay to identify small molecule agonists of the TGF-beta/Smad signaling pathway (AID 1346859; active = well fitted activation curve with a large enough effect in the signal ratio in the repeat runs, not every such curve was filed as active; the % refers to the signal ratio; also: series mostly up to about 77 µM)
Summary of the method: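 Reporter line: HEK 293T with stably integrated SBE-controlled beta-lactamase. Compound exposure lasts 5 hr at 37 C and 5% CO2; substrate loading follows for 2 hr at room temperature, with emission read at 460 and 530 nm.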

[8] = biological target: Thyrotropin-releasing hormone receptor (Homo sapiens) (UniProt P34981); assay: qHTS assay to identify small molecule antagonists of the thyrotropin-releasing hormone receptor (TRHR) signaling pathway (AID 1346877; active = well fitted inhibition curve with a large enough effect in the repeat runs, not every such curve was filed as active; also: series mostly up to about 51 µM)
Summary of the method: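 Following an 18 h incubation at 37 °C and a 2 h calcium dye load, TRHR-HEK293 cells were exposed to compound (5 min, room temperature) and challenged with TRH, 1 nM final.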

[9] = biological target: Thyrotropin-releasing hormone receptor (Homo sapiens) (UniProt P34981); assay: qHTS assay to identify small molecule agonists of the thyrotropin-releasing hormone receptor (TRHR) signaling pathway (AID 1346891; calls by dose curve;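 also: HEK293 cells expressing TRHR with calcium dye readout; series mostly up to about 58 µM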)
Summary of the method: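 Cells: TRHR-Hek293, seeded and incubated 18 h. Dye loading: 2 h at 37 °C. Compound added from DMSO stock by pin tool. Read-out: kinetic calcium fluorescence over 3 min.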

[10] = Human pregnane X receptor (PXR) small molecule agonists, qHTS cell viability counter screen (AID 1346977); also: nearly all actives have a fitted effect of over 50% in size
Summary of the method: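 Cytotoxicity counter screen run in the same wells as the PXR luciferase assay, using PXR-Luc HepG2 cells in charcoal-stripped serum medium. Viability: CellTiter-Fluor fluorescence after 24hr compound treatment.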

[11] = Caspase-3/7 induction in HepG2 cells by small molecules, qHTS assay (AID 1346978); also: nearly all actives have a fitted effect of over 15% in size
Summary of the method: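 Wild-type HepG2 cells (2,000/well) were settled 5 h at 37 C, 5% CO2, then exposed to compounds in DMSO for 17 h. Caspase-3/7 activity was read by luminescence 30 min after adding Caspase-Glo 3/7 reagent at room temperature.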

[12] = Caspase-3/7 induction in CHO-K1 cells by small molecules, qHTS cell viability counter screen (AID 1346979); also: nearly all actives have a fitted effect of over 35% in size
Summary of the method: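 Cytotoxicity counter screen run in parallel with the caspase-3/7 assay: CHO-K1 cells, 16hr compound treatment at 37C, then CellTiter-Fluor for 1hr before fluorescence reading.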

[13] = Caspase-3/7 induction in CHO-K1 cells by small molecules, qHTS assay (AID 1346980); also: nearly all actives have a fitted effect of over 15% in size
Summary of the method: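 Wild-type cells were seeded at 1,500 per well and settled 5 hr at 37 C, 5% CO2, then exposed to DMSO-dissolved compounds for 17 hr. Caspase-Glo 3/7 reagent was added, and luminescence was read after 30min at room temperature.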

[14] = Caspase-3/7 induction in HepG2 cells by small molecules, qHTS cell viability counter screen (AID 1346981); also: series mostly up to about 92 µM; nearly all actives have a fitted effect of over 30% in size
Summary of the method: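 Viability determined by CellTiter-Fluor fluorescence in HepG2 wells also used for the luminescent Caspase-Glo 3/7 read. Compounds were present for 16 hr at 37 C, 5% CO2 before reagent addition.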

[15] = biological target: Nuclear receptor subfamily 1 group I member 2 (Homo sapiens) (UniProt O75469); assay: Human pregnane X receptor (PXR) small molecule agonists, qHTS assay (AID 1346982); also: nearly all actives have a fitted effect of over 35% in size; also: potency is read from the fitted curve at half-maximal effect
Summary of the method: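 Compound-induced hPXR transactivation of a CYP3A4 luciferase reporter was scored in HepG2 PXR-Luc cells over 24 hr at 37 C, 5% CO2, by luminescence.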

[16] = qHTS assay to identify small molecule antagonists of the progesterone receptor (PR) signaling pathway - cell viability counter screen (AID 1346798); also: series mostly up to about 92 µM; nearly all actives have a fitted effect of over 50% in size
Summary of the method: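 Counter screen for cytotoxicity: viability of PR-UAS-bla HEK293T cells was measured with CellTiter-Glo luminescence following 16 hr compound exposure in the presence of R5020.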

[17] = biological target: Acetylcholinesterase (Homo sapiens) (UniProt P22303); assay: Acetylcholinesterase (AChE) small molecule antagonists: colormetric cell-based qHTS assay (AID 1347395; calls by dose curve; also: nearly all actives have a fitted effect of over 30% in size)
Summary of the method: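 Cells (SH-SY5Y, 2,000 per well) are seeded and left overnight at 37 C. Compound is added for 30 min, then DTNB and acetylthiocholine for a further 90 min at 37 C before absorbance-based thiocholine detection.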

[18] = biological target: Nuclear receptor subfamily 1 group I member 2 (Rattus norvegicus) (UniProt Q9R1A7); assay: Rat pregnane X receptor (rPXR) activation by small molecules, qHTS assay (AID 1346983); conditions: rPXR luciferase reporter cells, One-Glo luminescence, 24 h; max activation: hits give high values; also: nearly all actives have a fitted effect of over 20% in size
Summary of the method: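 Cell-based rPXR luciferase reporter assay, 2,000 cells per well, rested 5hr at 37 C before compound addition in DMSO, then 24 hr at 37 C. One-Glo reagent was added and luminescence read after 30 min at room temperature.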
% is scaled to controls: 0 for no effect and ±100 for the full control effect.

Chain of Thyrotropin-releasing hormone receptor (Homo sapiens) (P34981 whole entry, looked up): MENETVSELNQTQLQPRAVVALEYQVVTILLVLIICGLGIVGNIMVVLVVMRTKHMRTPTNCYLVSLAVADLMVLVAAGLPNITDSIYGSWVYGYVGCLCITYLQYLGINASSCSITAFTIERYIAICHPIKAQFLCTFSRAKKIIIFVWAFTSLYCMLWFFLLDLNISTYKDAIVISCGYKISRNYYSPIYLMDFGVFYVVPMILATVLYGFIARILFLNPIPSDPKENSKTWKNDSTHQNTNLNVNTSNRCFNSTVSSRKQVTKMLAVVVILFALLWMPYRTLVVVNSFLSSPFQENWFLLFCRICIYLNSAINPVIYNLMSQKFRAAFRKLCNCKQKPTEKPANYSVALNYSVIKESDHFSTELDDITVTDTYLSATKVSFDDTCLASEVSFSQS
Chain of Acetylcholinesterase (Homo sapiens) (P22303 whole entry, looked up): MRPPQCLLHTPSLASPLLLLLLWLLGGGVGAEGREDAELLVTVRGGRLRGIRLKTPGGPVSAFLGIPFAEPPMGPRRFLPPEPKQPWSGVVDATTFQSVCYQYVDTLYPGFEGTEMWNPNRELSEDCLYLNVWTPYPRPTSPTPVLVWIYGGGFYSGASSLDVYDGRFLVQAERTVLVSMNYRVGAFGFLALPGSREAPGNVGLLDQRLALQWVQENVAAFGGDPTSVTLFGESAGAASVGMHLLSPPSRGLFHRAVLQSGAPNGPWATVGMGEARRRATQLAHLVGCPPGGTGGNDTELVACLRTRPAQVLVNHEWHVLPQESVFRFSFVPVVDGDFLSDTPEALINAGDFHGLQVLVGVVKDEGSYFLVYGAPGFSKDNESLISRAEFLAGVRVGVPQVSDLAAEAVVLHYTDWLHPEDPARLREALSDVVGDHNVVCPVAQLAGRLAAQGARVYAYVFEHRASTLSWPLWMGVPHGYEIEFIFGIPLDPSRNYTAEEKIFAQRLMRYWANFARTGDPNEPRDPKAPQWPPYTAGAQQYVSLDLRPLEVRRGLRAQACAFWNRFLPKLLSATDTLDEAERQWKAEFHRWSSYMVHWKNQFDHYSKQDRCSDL
Chain of Progesterone receptor (Homo sapiens) (P06401 whole entry, looked up): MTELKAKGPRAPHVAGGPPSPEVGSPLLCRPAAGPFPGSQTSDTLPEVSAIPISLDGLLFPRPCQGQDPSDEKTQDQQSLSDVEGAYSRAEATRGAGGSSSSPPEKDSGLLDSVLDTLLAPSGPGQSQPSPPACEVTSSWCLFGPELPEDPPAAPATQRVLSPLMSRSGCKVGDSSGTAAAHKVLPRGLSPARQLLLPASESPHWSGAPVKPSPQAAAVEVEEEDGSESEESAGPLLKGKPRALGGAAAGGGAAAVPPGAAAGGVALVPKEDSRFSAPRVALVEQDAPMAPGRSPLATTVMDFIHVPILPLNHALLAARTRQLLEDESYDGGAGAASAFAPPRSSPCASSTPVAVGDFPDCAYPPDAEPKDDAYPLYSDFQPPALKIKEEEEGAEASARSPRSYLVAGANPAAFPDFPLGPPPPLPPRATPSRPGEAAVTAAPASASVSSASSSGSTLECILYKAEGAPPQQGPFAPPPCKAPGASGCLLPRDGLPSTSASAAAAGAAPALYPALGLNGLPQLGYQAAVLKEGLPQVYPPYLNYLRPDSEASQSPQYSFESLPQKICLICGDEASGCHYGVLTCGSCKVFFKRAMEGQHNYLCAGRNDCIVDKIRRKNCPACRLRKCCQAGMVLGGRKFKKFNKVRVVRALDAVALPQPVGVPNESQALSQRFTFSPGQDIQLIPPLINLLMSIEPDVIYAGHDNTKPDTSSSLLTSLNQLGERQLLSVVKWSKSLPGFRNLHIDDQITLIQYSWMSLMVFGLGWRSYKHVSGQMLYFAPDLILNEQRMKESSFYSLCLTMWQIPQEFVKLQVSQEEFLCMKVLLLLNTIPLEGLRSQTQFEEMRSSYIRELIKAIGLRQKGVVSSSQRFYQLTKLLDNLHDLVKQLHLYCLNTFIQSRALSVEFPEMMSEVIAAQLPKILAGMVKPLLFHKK
Chain of Nuclear receptor subfamily 1 group I member 2 (Homo sapiens) (O75469 whole entry, looked up): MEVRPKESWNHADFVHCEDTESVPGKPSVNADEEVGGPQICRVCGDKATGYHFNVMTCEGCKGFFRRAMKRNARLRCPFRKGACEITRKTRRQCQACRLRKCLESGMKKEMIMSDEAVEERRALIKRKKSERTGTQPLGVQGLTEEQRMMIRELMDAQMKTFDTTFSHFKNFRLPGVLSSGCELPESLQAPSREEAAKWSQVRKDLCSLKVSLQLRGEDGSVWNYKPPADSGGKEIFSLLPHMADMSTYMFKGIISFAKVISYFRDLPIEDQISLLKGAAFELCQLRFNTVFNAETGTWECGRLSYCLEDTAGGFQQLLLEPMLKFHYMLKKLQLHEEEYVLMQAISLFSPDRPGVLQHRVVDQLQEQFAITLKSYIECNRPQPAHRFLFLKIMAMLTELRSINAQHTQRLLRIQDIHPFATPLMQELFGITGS
Chain of Nuclear receptor subfamily 1 group I member 2 (Rattus norvegicus) (Q9R1A7 whole entry, looked up): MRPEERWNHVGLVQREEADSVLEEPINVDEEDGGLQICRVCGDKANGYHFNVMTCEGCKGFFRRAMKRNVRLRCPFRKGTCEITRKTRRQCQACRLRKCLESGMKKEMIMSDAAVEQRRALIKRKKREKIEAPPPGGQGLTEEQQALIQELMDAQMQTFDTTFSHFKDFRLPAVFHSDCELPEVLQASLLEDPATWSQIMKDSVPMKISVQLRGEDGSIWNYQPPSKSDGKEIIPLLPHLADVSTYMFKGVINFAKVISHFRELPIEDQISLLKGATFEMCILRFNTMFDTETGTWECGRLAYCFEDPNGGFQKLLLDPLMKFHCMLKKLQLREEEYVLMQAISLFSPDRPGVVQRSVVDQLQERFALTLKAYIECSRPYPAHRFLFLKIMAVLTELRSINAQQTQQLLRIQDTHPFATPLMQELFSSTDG

COCC(=O)N(c1c(C)cccc1C)N1CCOC1=O
inactive: Potency [1] | Potency [2] | Potency [3] | Potency [4] | Potency [5] | outcome [6] | outcome [7] | outcome [8] | outcome [9] | Potency [10] | Potency [11] | Potency [12] | Potency [13] | Potency [14] | Potency [15]

CC(C1CC1)C(O)(Cn1cncn1)c1ccc(Cl)cc1 (configuration not stated)
inactive: Potency [1] | Potency [2] | Potency [16] | outcome [6] | outcome [7] | outcome [8] | outcome [9] | Potency [10] | Potency [11] | Potency [12] | Potency [13] | Potency [14] | Potency [17]
active: Potency [3] 48.3 µM | Potency [15] 27.1 µM

O=S(=O)(O)C(F)(F)C(F)(F)C(F)(F)C(F)(F)C(F)(F)C(F)(F)F
inactive: Potency [1] | Potency [2] | Potency [3] | Potency [16] | Potency [5] | outcome [6] | outcome [7] | Potency [10] | Potency [11] | Potency [12] | Potency [13] | Potency [14] | Potency [15] | Potency [17]

CCCCCCI
inactive: Potency [1] | Potency [2] | Potency [3] | Potency [16] | Potency [5] | outcome [6] | outcome [7] | Potency [10] | Potency [11] | Potency [12] | Potency [13] | Potency [14] | Potency [15] | Potency [17]

CCC(C)n1c(=O)[nH]c(C)c(Br)c1=O (configuration not stated)
inactive: Potency [1] | Potency [2] | Potency [3] | Potency [16] | Potency [5] | outcome [6] | outcome [7] | outcome [8] | outcome [9] | Potency [10] | Potency [11] | Potency [12] | Potency [13] | Potency [14] | Potency [15] | Potency [17]

C(CCOCC1CO1)COCC1CO1 (configuration not stated)
inactive: Potency [1] | Potency [2] | Potency [3] | Potency [4] | Potency [5] | outcome [6] | outcome [7] | outcome [8] | outcome [9] | Potency [10] | Potency [11] | Potency [12] | Potency [13] | Potency [14] | Potency [15] | Potency [17]

CC(=O)CCc1ccc2c(c1)OCO2
inactive: Potency [1] | Potency [2] | Potency [3] | Potency [16] | Potency [5] | outcome [6] | outcome [7] | outcome [8] | outcome [9] | Potency [10] | Potency [11] | Potency [12] | Potency [13] | Potency [14] | Potency [15] | Potency [17]

C[C@]12CC[C@H]3[C@@H](CC=C4C[C@@H](O)CC[C@@]43C)[C@@H]1CC[C@@H]2O
inactive: Potency [1] | Potency [2] | Potency [3] | Potency [16] | Potency [4] | outcome [6] | outcome [7] | Potency [10] | Potency [11] | Potency [12] | Potency [13] | Potency [14] | max activation [18] -0.895%

CCS(=O)(=O)CCSP(=O)(OC)OC
inactive: Potency [1] | Potency [2] | Potency [3] | Potency [16] | Potency [4] | outcome [6] | outcome [7] | Potency [10] | Potency [11] | Potency [12] | Potency [13] | Potency [14] | Potency [15]

NC(=O)O
inactive: Potency [1] | Potency [2] | Potency [3] | Potency [16] | Potency [4] | outcome [6] | outcome [7] | outcome [8] | outcome [9] | Potency [10] | Potency [11] | Potency [12] | Potency [13] | Potency [15] | Potency [17]

c1ccc(N2CCNCC2)cc1
inactive: Potency [1] | Potency [2] | Potency [3] | Potency [16] | outcome [6] | outcome [7] | outcome [9] | Potency [10] | Potency [11] | Potency [12] | Potency [13] | Potency [14] | Potency [15] | Potency [17]

CCCSC(=O)Cl
inactive: Potency [1] | Potency [2] | Potency [3] | Potency [16] | Potency [4] | outcome [6] | outcome [7] | Potency [10] | Potency [11] | Potency [12] | Potency [13] | Potency [14] | Potency [15] | Potency [17]

CNC(=O)Oc1ccccc1C1OCCO1
inactive: Potency [1] | Potency [2] | Potency [3] | Potency [16] | outcome [6] | outcome [7] | outcome [8] | outcome [9] | Potency [12] | Potency [13] | Potency [14] | Potency [15] | Potency [17]

Cc1coc2c1CCC(C)C2 (configuration not stated)
active: Potency [15] 17.8 µM
inactive: Potency [1] | Potency [2] | Potency [3] | Potency [16] | Potency [4] | outcome [6] | outcome [7] | Potency [10] | Potency [11] | Potency [12] | Potency [13] | Potency [14] | Potency [17]
